# Bioassay records deposited in PubChem by several laboratories.
# Most compounds without a hit are left out; they make up all but 2.8% or so of the library.
# Platelet DG rel: inhibitors of platelet dense granule secretion, primary screen, cell-based, MLPCN, human platelets; actives 0.22% (n = 300,000); human platelet-rich plasma, SFLLRN dense granule ATP release, luminescence; AID 1663, 2009; inhibition, %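 (compounds screened at 7.5 µM in platelet-rich plasma)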;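 active means mean replicate score, as percent of positive control, at or above 50; inconclusive means mean below 50 but at least one replicate at or above 50; inactive means mean and every replicate below 50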
# SENP6 block: SENP6 protease inhibitors, primary screen, biochemical, luminescence, uHTS; Sentrin-specific protease 6 (Homo sapiens), Q9GZR1; Recombinant SENP6 catalytic domain, aminoluciferin luminescence; inhibition, % at 10 µM; actives 1.8% (n = 330,000); AID 2599, 2010;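 active means inhibition above about 50% at the single tested dose, limit read from the data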
# Target sequence (Q9GZR1 628-1112 limits assumed): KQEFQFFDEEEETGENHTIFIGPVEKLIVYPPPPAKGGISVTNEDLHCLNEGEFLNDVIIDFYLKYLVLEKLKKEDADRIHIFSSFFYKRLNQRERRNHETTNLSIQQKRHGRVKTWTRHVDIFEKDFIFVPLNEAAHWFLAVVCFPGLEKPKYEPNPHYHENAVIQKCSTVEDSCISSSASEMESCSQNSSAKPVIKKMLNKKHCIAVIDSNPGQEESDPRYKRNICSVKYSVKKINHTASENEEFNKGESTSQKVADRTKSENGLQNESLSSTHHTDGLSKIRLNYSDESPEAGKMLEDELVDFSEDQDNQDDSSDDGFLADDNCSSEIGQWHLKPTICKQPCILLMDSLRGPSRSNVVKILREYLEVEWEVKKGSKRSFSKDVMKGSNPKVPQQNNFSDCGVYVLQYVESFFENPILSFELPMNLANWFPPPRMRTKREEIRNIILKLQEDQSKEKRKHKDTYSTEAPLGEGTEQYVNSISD
# SENP7 inh: SENP7 protease inhibitors, primary screen, biochemical, luminescence, uHTS. actives 1.5% (n = 330,000). AID 434973, 2010. Sentrin-specific protease 7 (Homo sapiens), Q9BQF6. inhibition, % at 5 µM. recombinant SENP7, Z-RLRGG-aminoluciferin luminescence, 40 min;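 active means inhibition above about 50% at the single test dose, limit read from the data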
# HSP90 inh: HSP90 inhibitors, primary screen, cell lysate, luminescence; inhibition, % at 5.6 µM; Heat shock protein HSP 90 (rabbit reticulocyte lysate; luciferase refolding); Rabbit reticulocyte lysate, luciferase refolding luminescence, 3 h; actives 0.91% (n = 290,000);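 active means inhibition above the screen-wide mean plus 3 SD, computed separately per campaign, cut at about 16% in these data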;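 further: inhibitors lower the luminescence because luciferase stays unfolded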
# SENP8 block-1: SENP8 protease inhibitors, primary screen, biochemical, luminescence; purified SENP8, Z-RLRGG-aminoluciferin cleavage; inhibition, % at 10 µM; actives 1.2% (n = 330,000); AID 2540, 2010; in the data active means inhibition above about 50%
# Target sequence (Q96LD8 whole entry, looked up): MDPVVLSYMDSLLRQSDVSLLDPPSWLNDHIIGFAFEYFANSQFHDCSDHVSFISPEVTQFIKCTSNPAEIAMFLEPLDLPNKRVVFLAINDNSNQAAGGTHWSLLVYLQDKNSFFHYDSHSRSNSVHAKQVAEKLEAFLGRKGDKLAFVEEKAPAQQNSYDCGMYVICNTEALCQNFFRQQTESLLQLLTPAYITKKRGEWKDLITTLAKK
# SENP8 block-2: human SENP8 protease inhibitors, primary screen, biochemical, fluorescence, Nedd8 protein substrate, uHTS | inhibition, % at 20 µM | AID 602440, 2012 | Sentrin-specific protease 8 (Homo sapiens), Q96LD8 | recombinant SENP8 | actives 0.64% (n = 360,000); in the data active means inhibition mostly above about 40%, no sharp cut-off; inactive means mostly below about 27%
# HSP90 confirm: HSP90 inhibitors, confirmation, cell lysate, luminescence | shares compounds with HSP90 inh | rabbit reticulocyte lysate, luciferase refolding luminescence, 3 h | inhibition, % at 5.9 µM | actives 64% (n = 2,300) | AID 1846, 2009; in the data active means inhibition above about 18%
# luciferase ctr: firefly luciferase inhibitors, HSP90 counter-screen, confirmation, artefact control for HSP90 inhibitor project, biochemical, luminescence, triplicate | shares compounds with HSP90 inh | purified native firefly luciferase | inhibition, % at 5.9 µM | actives 48% (n = 2,300) | AID 1847, 2009;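 active means inhibition above the mean inhibition of all tested sample wells plus 3 SD, cut at about 10% in these data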
# SENP8 conf: SENP8 protease inhibitors, retest, confirmation, biochemical, luminescence, single concentration | actives 40% (n = 6,200) | shares compounds with SENP7 inh | inhibition, % at 12.5 µM | Recombinant SENP8, Z-RLRGG-aminoluciferin luminescence, 60 min;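 active means mean inhibition across replicates above about 50%, limit read from the data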
# SENP6 conf: SENP6 protease inhibitors, confirmation, biochemical, luminescence, single concentration. shares compounds with SENP7 inh. recombinant SENP6, Z-RLRGG-aminoluciferin luminescence. inhibition, % at 12.5 µM. actives 58% (n = 6,200)
# SENP7 confirm: SENP7 protease inhibitors, retest, confirmation, biochemical, luminescence, single concentration; AID 488917, 2010; shares compounds with SENP7 inh; recombinant SENP7, Z-RLRGG-aminoluciferin luminescence, 40 min; inhibition, % at 12.5 µM; actives 69% (n = 6,200)
# Casp3 select: caspase-3 protease inhibitors, confirmation, selectivity assay for SENP inhibitor project, biochemical, single concentration | purified caspase-3, Z-DEVD-aminoluciferin luminescence, 60 min | actives 60% (n = 6,200) | shares compounds with SENP7 inh | inhibition, % at 12.5 µM;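 active means mean inhibition above about 50%, limit read from the data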
# SENP luc ctr: interferes with luciferase luminescence in SENP counter-screen. AID 488919. actives 39% (n = 6,200). Pre-incubated SENP8/Z-RLRGG-aminoluciferin, luciferase luminescence interference. inhibition, % at 12.5 µM. shares compounds with SENP7 inh;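 active means mean inhibition above about 50% when retested at one dose, limit read from the data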
# A number is an active result; . = inactive; ? = inconclusive; / = not tested or not shown.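 How the source made its calls, unless noted: active means mean inhibition above about 50% in the one-dose retest (limit read from the data); inactive means the rest.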
SMILES,Platelet DG rel,SENP6 block,SENP7 inh,HSP90 inh,SENP8 block-1,SENP8 block-2,HSP90 confirm,luciferase ctr,others
COC(=O)C1=C(c2cc3ccccc3o2)C[C@@H]2CC[C@H]1N2C(=O)N1CCC(C)CC1,.,.,.,/,.,.,/,/,
COc1ccc(CN2Cc3cc(-c4cccc(F)c4)ccc3-n3nncc3C2)cc1,/,/,/,/,/,.,/,/,
CC(Cc1ccccc1)NCCC(=O)NC(C)Cc1ccccc1 (stereo unspecified),.,.,.,.,.,.,/,/,
COCCNC(=O)c1c(N)n(Cc2ccco2)c2nc3ccccc3nc12,.,.,.,.,.,.,/,/,
COc1ccc(C2SCC(=O)Nc3c2c(C)nn3C2CCOC(C)(C)C2)cc1 (stereo unspecified),.,.,.,19.9,.,.,.,.,
CC(C)C1C(C#N)=C(N)Oc2c1c(=O)oc1ccccc21 (stereo unspecified),/,/,/,/,/,.,/,/,
c1ccc(CNCCc2c[nH]c3ccccc23)cc1,.,.,.,.,.,.,/,/,
COC(=O)C[C@]1(C(=O)OC)CN(C#N)N(c2ccc(Cl)cc2)C12c1ccccc1-c1ccccc12,.,.,.,32.2,.,.,58.7,.,
CC(C)CCOP(N)(=O)Oc1ccccc1Cl (stereo unspecified),.,.,.,.,.,.,/,/,
CCCCCCOc1ccc(CN2CCN(C)CC2)cc1,.,.,.,18.6,.,.,38.9,24.8,
CN1CCN(Cc2ccc3ccccc3c2)CC1,.,.,.,.,.,.,/,/,
COC(=O)[C@@H]1[C@@H](C(=O)OC)C2(c3ccccc3-c3ccccc32)N(c2ccc(Cl)cc2)N1C#N,.,.,.,.,.,.,/,/,
O=c1c2ccccc2nc(/C=C/c2ccc(O)cc2)n1-c1ccccc1O,.,.,.,.,.,.,/,/,
O=c1[nH]c2c(c(=O)n1C1CCCCC1)CCC2,.,.,.,27.7,.,.,.,.,
COc1ccccc1NC(=O)COC(=O)c1cn(C)c2ccccc12,/,.,.,/,.,.,/,/,
CCOC(=O)c1ccc(NC(=O)C2C3C=CC(O3)C2C(=O)O)cc1 (stereo unspecified),.,.,.,35.2,.,/,.,.,
CCOP(=O)(Nc1ccc2c(c1)C(=NNC(N)=S)c1ccccc1-2)OCC,/,/,/,/,/,.,/,/,
O=c1c2ccccc2nc(/C=C/c2ccc(F)cc2)n1-c1ccccn1,?,.,.,26.4,.,/,.,.,
CC1C(=O)CC2(C(C)C)CC12 (stereo unspecified),/,/,/,/,/,.,/,/,
CSc1nc(N)c(N=Nc2ccc([As](=O)(O)O)cc2)c(=O)[nH]1,.,.,.,21.2,.,.,22.4,.,
CN1CCN(C(=O)COc2ccc(-c3nc4ccccc4s3)cc2)CC1,.,.,.,47.7,.,.,71.7,69.0,
CCOC(=O)c1c(N)n(CCN2CCCCC2)c2nc3ccccc3nc12,.,.,.,.,.,.,/,/,
Cn1cnnc1Sc1cc(N2CCNCC2)ccc1[N+](=O)[O-],.,.,.,.,.,.,/,/,
O=c1[nH]c(O)c(N=Nc2ccc3c(c2)OCCO3)c(=O)[nH]1,.,.,.,73.0,.,.,70.7,70.3,
CCCCn1c(NS(=O)(=O)c2ccccc2)c(C(=O)OCC)c2nc3ccccc3nc21,.,/,/,18.1,/,.,.,.,
SMILES,Platelet DG rel,SENP6 block,SENP7 inh,HSP90 inh,SENP8 block-1,SENP8 block-2,HSP90 confirm,luciferase ctr,others
Cc1nn(C2CCOC(C)(C)C2)c2c1C(c1ccc3c(c1)OCO3)SCC(=O)N2 (stereo unspecified),.,.,.,.,.,.,/,/,
CN1C(=O)NC(=O)/C(=C/c2ccc([N+](=O)[O-])s2)C1=O,.,.,.,.,.,57.6,/,/,
C[n+]1c(-c2ccccc2)c2cc(N)ccc2c2ccc(N)cc21,.,81.8,94.6,38.9,92.6,94.7,.,.,
C=C1C(=O)OC2CCN3CC=C(COC(=O)C(C)(O)C4(CO4)C1C)C23 (stereo unspecified),/,/,/,/,/,.,/,/,
CC(C)(C)OC(=O)c1c(N)n(Cc2ccco2)c2nc3ccccc3nc12,.,.,.,28.6,.,.,.,.,
CN(C)C(=O)Oc1ccc(OCc2nc3ccccc3[nH]2)cc1,?,91.2,95.2,27.3,.,.,52.0,31.4,SENP8 conf=94.4;SENP6 conf=94.5;SENP7 confirm=100.3;Casp3 select=96.4;SENP luc ctr=93.0
C=CCn1c(O)c(/C(C)=N/N2CCN(C)CC2)c(=O)[nH]c1=O,.,.,.,22.0,.,.,.,.,
CN(C)C(=O)Oc1ccc(OC(=O)N(C)C)cc1,.,.,.,.,.,.,/,/,
CCc1ccc(CNCCc2c[nH]c3ccccc23)cc1,.,.,.,19.1,.,.,.,.,
COc1ccc(OCCOc2cccc(C=C3C(=O)NC(=O)NC3=O)c2)cc1,.,.,.,24.9,.,/,44.9,30.4,
OCC[n+]1c2ccccc2nc2ccc(N3CCOCC3)cc21,.,52.4,.,22.2,.,.,29.7,17.6,SENP8 conf=.;SENP6 conf=67.7;SENP7 confirm=.;Casp3 select=.;SENP luc ctr=.
O=C(CCc1ccccc1)N1Cc2cc(N3CCOCC3)ccc2-n2nncc2C1,/,/,/,/,/,.,/,/,
